Several values for one entry are separate records, joined by “and”; a condition that tells them apart may be missing. Equal entries are not always repeated. Records with an inconclusive call do not appear. Entries that show only a call come without a potency. The source holds several records for some structures; these can differ, active in one and inactive in another. Activity calls are given as the source filed them. Unless noted, calls follow the shape of the full dose curve.
How the values were obtained:
[1] = Nuclear factor erythroid 2-related factor 2/antioxidant responsive element (Nrf2/ARE) small molecule agonists: qHTS cell viability counter screen in human keratinocytes (AID 1919968; active = well fitted curve in the direction sought with a large enough effect in the repeat runs; an effect the other way counts as inactive or inconclusive; also: nearly all actives have a fitted effect of over 55% in size; also: potency is read from the fitted curve at half-maximal effect)
Summary of the method: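 Stably transfected HaCaT (KeratinoSens), 1,500/well. Test agents in DMSO were applied for 23 h, 37 C/5% CO2. CellTiter-Fluor was incubated 1 h before the fluorescence read.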

[2] = Nuclear factor erythroid 2-related factor 2/antioxidant responsive element (Nrf2/ARE) small molecule agonists: luciferase reporter gene qHTS assay in human keratinocytes (AID 1919969); also: nearly all actives have a fitted effect of over 35% in size; also: potency is read from the fitted curve at half-maximal effect
[3] = target: Gonadotropin-releasing hormone receptor (Homo sapiens) (UniProt P30968); experiment: Human gonadotropin-releasing hormone receptor (GnRHR) small molecule agonists, calcium flux assay in GnRHR-HEK293 cells (AID 1920063); also: nearly all actives have a fitted effect of over 35% in size
Chain of Gonadotropin-releasing hormone receptor (Homo sapiens) (P30968 whole entry, looked up): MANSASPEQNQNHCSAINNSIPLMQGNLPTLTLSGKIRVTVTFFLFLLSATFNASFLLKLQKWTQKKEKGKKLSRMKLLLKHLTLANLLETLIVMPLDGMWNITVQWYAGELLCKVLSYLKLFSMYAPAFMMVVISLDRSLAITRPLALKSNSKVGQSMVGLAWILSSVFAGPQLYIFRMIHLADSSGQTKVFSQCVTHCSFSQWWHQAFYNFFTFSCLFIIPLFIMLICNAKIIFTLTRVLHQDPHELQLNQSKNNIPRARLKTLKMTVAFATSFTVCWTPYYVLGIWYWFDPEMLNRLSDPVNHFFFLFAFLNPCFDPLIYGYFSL
Summary of the method: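 Stable human GnRHR HEK293 line. 18 h plating, then calcium dye for 1 h at 37 C. Agonist-mode compound addition from DMSO stocks; fluorescence monitored 3 min.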

[4] = target: KiSS-1 receptor (Homo sapiens) (UniProt Q969F8); experiment: Human kisspeptin (KISS1R) small molecule agonists, calcium flux assay in KISS1R-HEK293 cells (AID 1920064; active = well fitted curve in the direction sought with a large enough effect in the repeat runs; an effect the other way counts as inactive or inconclusive)
Chain of KiSS-1 receptor (Homo sapiens) (Q969F8 whole entry, looked up): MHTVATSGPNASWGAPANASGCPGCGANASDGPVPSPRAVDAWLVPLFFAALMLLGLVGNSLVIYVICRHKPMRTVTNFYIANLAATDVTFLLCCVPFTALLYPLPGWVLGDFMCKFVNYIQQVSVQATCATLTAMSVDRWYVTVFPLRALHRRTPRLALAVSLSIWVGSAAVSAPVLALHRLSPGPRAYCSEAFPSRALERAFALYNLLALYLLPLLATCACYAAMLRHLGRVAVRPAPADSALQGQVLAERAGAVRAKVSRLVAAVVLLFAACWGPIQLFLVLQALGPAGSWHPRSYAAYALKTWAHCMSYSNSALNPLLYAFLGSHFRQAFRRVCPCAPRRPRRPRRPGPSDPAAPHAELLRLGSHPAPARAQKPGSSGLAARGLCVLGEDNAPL
Summary of the method: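 After overnight (18 h) culture at 37 C/5% CO2, human KISS1R-HEK293 cells received calcium dye for 1 h, then test compound; emission at 540 nm (excitation 480 nm) was tracked for 3 min.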

[5] = G protein-coupled receptor (GPCR) small molecule agonists, calcium flux assay: HEK293 wild type cell line counter screen (AID 1920065)
Summary of the method: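 Following 18 h incubation at 37 C/5% CO2, plates got calcium dye for 1 h; compounds, ATP or DMSO were then pinned in and fluorescence followed kinetically (480/540 nm).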

[6] = p53 small molecule agonists, cell-based qHTS assay with human liver microsomes (AID 1963577)
Summary of the method: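 p53RE-bla reporter cells were pre-incubated 5 h at 37 C, then treated with compounds plus human liver microsomes (0.5 mg/mL final) and NADPH (0.5 mg/mL final) for 16 h at 37 C. Beta-lactamase activity was read by LiveBLAzer fluorescence after 2 h at room temperature.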

[7] = p53 small molecule agonists, cell-based qHTS assay with rat liver microsomes (AID 1963578)
Summary of the method: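 p53RE-bla cells were exposed to compounds together with rat liver microsomes (0.5 mg/mL final) and NADPH (0.5 mg/mL final) for 16 h at 37 C, then read by LiveBLAzer beta-lactamase fluorescence after 2 h at room temperature.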

[8] = p53 small molecule agonists, cell-based qHTS assay with human liver microsomes: qHTS cell viability counter screen (AID 1963579); also: nearly all actives have a fitted effect of over 45% in size; also: potency is read from the fitted curve at half-maximal effect
Summary of the method: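 p53RE-bla cells (4,000/well) were pre-incubated 5 h at 37 C, then given compounds in DMSO plus human liver microsomes (0.5 mg/mL final) and NADPH (0.5 mg/mL final) for 16 h at 37 C. Viability was read by CellTiter-Glo luminescence.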

[9] = p53 small molecule agonists, cell-based qHTS assay with rat liver microsomes: qHTS cell viability counter screen (AID 1963580); also: nearly all actives have a fitted effect of over 45% in size; also: potency is read from the fitted curve at half-maximal effect
Summary of the method: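 Luminescent ATP readout (CellTiter-Glo, 30 min at room temperature) reports viability of p53RE-bla HCT-116 cells after 16 h at 37 C with test compounds under metabolic activation by rat liver microsomes and NADPH at 0.5 mg/mL final each.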

[10] = p53 small molecule agonists, cell-based qHTS assay: qHTS cell viability counter screen (AID 1963581); also: nearly all actives have a fitted effect of over 45% in size; also: potency is read from the fitted curve at half-maximal effect
Summary of the method: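 qHTS counter screen: 16 h compound exposure at 37 C of p53RE-bla HCT-116 cells (4,000 per well, seeded 5 h prior), cell viability by ATP luminescence.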

[11] = target: Muscarinic acetylcholine receptor M1 (Homo sapiens) (UniProt P11229); experiment: Cholinergic receptor muscarinic 1 (CHRM1) small molecule antagonists, cell-based qHTS assay (AID 1963588); also: nearly all actives have a fitted effect of over 40% in size; also: potency is read from the fitted curve at half-maximal effect
Chain of Muscarinic acetylcholine receptor M1 (Homo sapiens) (P11229 whole entry, looked up): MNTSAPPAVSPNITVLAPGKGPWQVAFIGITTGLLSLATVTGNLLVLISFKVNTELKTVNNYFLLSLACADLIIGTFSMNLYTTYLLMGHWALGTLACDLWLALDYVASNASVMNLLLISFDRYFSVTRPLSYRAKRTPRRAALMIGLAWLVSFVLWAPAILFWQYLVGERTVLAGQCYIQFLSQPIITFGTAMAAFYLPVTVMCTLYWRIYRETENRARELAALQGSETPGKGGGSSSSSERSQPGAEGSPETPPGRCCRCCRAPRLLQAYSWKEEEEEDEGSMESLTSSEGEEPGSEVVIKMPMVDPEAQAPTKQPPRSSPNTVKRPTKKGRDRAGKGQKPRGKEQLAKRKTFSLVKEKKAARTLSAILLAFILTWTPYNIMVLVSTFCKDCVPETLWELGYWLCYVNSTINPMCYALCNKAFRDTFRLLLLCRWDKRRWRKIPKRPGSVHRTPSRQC
Summary of the method: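 Compounds were tested at 15 concentrations in three independent runs. Dye-loaded CHRM1-CHO cells were exposed 5 min at room temperature before stimulation by acetylcholine added at 50nM. Intracellular calcium was read kinetically on FDSS for 3 min.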

[12] = target: Muscarinic acetylcholine receptor M1 (Homo sapiens) (UniProt P11229); experiment: Cholinergic receptor muscarinic 1 (CHRM1) small molecule agonists, cell-based qHTS assay (AID 1963589); also: nearly all actives have a fitted effect of over 35% in size
Summary of the method: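 Kinetic fluorescence (1 s intervals) of calcium-sensitive dye in human M1 CHO cells after compound addition; cells pre-incubated 18 h at 37 C/5% CO2 and dye-loaded 1 h.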

[13] = target: Beta-2 adrenergic receptor (Homo sapiens) (UniProt P07550); experiment: Adrenergic beta2 receptor (ADRB2) small molecule antagonists, cell-based qHTS assay (AID 1963592); also: series mostly up to about 92 µM; nearly all actives have a fitted effect of over 50% in size
Chain of Beta-2 adrenergic receptor (Homo sapiens) (P07550 whole entry, looked up): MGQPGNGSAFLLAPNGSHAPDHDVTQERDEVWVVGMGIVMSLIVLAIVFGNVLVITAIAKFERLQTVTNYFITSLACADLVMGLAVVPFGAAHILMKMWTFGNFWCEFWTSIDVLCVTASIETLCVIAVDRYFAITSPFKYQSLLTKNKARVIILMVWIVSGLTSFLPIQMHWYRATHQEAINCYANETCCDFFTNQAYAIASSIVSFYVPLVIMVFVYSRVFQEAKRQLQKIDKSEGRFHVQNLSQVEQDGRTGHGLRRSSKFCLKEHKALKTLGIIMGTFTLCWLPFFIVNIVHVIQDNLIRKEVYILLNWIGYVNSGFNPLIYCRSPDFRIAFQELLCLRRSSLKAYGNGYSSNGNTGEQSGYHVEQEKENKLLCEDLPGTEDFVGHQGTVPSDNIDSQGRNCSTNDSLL
Summary of the method: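 Assay format: CHO-ADRB2 cells, 18-20hr seeding at 37C/5% CO2, then compound plus 1nM isoproterenol agonist mix for 0.5hr RT. Homogeneous time-resolved fluorescence cAMP detection after 1hr, expressed as 665/615 nm ratio.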

[14] = target: D(2) dopamine receptor (Homo sapiens) (UniProt P14416); experiment: Dopamine D2 receptor (DRD2) small molecule agonists, cell-based qHTS assay (AID 1963594); also: nearly all actives have a fitted effect of over 35% in size
Chain of D(2) dopamine receptor (Homo sapiens) (P14416 whole entry, looked up): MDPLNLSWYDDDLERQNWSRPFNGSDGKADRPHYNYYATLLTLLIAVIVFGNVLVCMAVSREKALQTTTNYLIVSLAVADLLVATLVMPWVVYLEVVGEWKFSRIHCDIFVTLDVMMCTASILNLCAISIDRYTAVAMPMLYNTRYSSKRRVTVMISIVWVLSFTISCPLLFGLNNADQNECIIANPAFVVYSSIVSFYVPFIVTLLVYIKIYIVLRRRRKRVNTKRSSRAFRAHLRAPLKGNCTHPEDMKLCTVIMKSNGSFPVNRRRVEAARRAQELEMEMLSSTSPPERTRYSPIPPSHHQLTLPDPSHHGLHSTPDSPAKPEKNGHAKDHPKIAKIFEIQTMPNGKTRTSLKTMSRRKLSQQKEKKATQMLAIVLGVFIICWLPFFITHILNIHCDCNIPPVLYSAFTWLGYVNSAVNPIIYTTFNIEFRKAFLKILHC
Summary of the method: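 HEK293 cells stably expressing DRD2 were cultured 24 h at 37 C, then given Ro20-1724 (0.1 mM final) and compounds for 10 min at room temperature. NKH477 (200nM) was then added for 30 min. cAMP was read by HTRF.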

[15] = target: D(2) dopamine receptor (Homo sapiens) (UniProt P14416); experiment: Dopamine D2 receptor (DRD2) small molecule antagonists, cell-based qHTS assay (AID 1963595; active = well fitted inhibition curve with a large enough effect in the signal ratio in the repeat runs, with a control signal flat; the % refers to the signal ratio; also: potency is read from the fitted curve at half-maximal effect)
Summary of the method: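 Antagonist mode in DRD2-HEK293 cells: after compound addition with 0.1 mM Ro20-1724, cells received quinpirole (12 nM) and NKH477 (200 nM) for 30 min at room temperature; HTRF cAMP read after 1 h detection.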

[16] = target: 5-hydroxytryptamine receptor 2A (Homo sapiens) (UniProt P28223); experiment: 5-hydroxytryptamine receptor 2A (HTR2A) small molecule antagonists, cell-based qHTS assay (AID 1963586); also: nearly all actives have a fitted effect of over 45% in size
Chain of 5-hydroxytryptamine receptor 2A (Homo sapiens) (P28223 whole entry, looked up): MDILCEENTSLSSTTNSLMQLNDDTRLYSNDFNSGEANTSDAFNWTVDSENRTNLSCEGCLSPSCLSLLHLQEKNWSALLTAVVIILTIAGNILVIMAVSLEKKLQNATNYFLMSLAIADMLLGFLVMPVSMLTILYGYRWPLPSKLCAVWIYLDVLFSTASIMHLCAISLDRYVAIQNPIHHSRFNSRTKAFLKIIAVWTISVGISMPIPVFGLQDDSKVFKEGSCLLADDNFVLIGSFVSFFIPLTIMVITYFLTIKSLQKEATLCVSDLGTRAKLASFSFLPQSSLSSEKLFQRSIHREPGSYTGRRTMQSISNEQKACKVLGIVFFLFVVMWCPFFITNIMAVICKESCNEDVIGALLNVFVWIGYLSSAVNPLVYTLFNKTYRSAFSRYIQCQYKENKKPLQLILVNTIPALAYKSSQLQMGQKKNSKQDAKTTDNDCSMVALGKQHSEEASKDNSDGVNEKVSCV
Summary of the method: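 CHO cells stably expressing human HTR2A were plated for 18 h at 37 C, then loaded with calcium dye for 1 h. Compounds were preincubated 5 min at room temperature before DOI (4 nM solution) was added. Kinetic fluorescence was read for 3 min.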

[17] = target: 5-hydroxytryptamine receptor 2A (Homo sapiens) (UniProt P28223); experiment: 5-hydroxytryptamine receptor 2A (HTR2A) small molecule agonists, cell-based qHTS assay (AID 1963587); also: nearly all actives have a fitted effect of over 30% in size
Summary of the method: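 HTR2A-CHO cells, plated 18 h at 37 C/5% CO2, dye-loaded 1 h at 37 C; compounds in DMSO added by pin tool (agonist mode). Intracellular calcium flux read as kinetic fluorescence on FDSS over 2 min at 1 s intervals.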

[18] = cAMP Responsive Elements (CRE) small molecule agonists, cell-based qHTS assay (AID 1963590)
Summary of the method: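 Test agents in DMSO were incubated 3 h at 37 C/5% CO2 with CRE-bla HEK 293T cells seeded 18 h earlier; LiveBLAzer B/G FRET substrate was added and read after 2 h at room temperature.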

[19] = cAMP Responsive Elements (CRE) small molecule antagonists, cell-based qHTS assay (AID 1963591; active = well fitted inhibition curve with a large enough effect in the signal ratio in the repeat runs, not every such curve was filed as active; the % refers to the signal ratio)
Summary of the method: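 Reporter line CRE-bla HEK 293T in dialyzed-FBS DMEM; cells preincubated 18 h, treated 3 h with compound plus NKH477 (0.25 uM final); LiveBLAzer FRET, 2 h RT.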

[20] = p53 small molecule agonists, cell-based qHTS assay (AID 1963582; active = well fitted activation curve with a large enough effect in the signal ratio in the repeat runs, not every such curve was filed as active; the % refers to the signal ratio)
Summary of the method: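 Measured: fluorescence from cleaved LiveBLAzer substrate. System: p53RE-bla cells, 16 h compound treatment at 37 C, 2 h substrate step at room temperature.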

| Structure (SMILES) | Potency [1] | Potency [2] | Potency [3] | Potency [4] | Potency [5] | Potency [6] | Potency [7] | Potency [8] | Potency [9] | Potency [10] | Potency [11] | Potency [12] | Potency [13] | Potency [14] | Potency [15] | Potency [16] | Potency [17] | Potency [18] | Potency [19] | Potency [20] |
| --- | --- | --- | --- | --- | --- | --- | --- | --- | --- | --- | --- | --- | --- | --- | --- | --- | --- | --- | --- | --- |
| CCC(C)(C)c1ccc(O)c(C(C)(C)CC)c1 | 13.5 µM (active) and 24.3 µM (active) | 7.7 µM (active) | inactive | inactive | inactive | inactive | inactive | 45.3 µM (active) and 25.7 µM (active) | inactive and 25.7 µM (active) | 18 µM (active) and 22.9 µM (active) | 20.9 µM (active) | inactive | inactive | inactive | inactive and 43.3 µM (active) |  |  |  |  |  |
| CCN(C)N=O | inactive | inactive | inactive | inactive | inactive | inactive | inactive | inactive | inactive | inactive | inactive | inactive | inactive | inactive | inactive | inactive | inactive | inactive |  |  |
| COc1ccc2c3c1O[C@H]1[C@H](O)CC[C@H]4[C@@H](C2)N(C)CC[C@@]341 | inactive | inactive | inactive | inactive | inactive | inactive | inactive | inactive | inactive | inactive | inactive | inactive | inactive | inactive | inactive |  | inactive | inactive | inactive |  |
| N#CC(Cl)(Cl)Cl | inactive | inactive | inactive | inactive | inactive | inactive | inactive | inactive | inactive | inactive |  | inactive | inactive | inactive |  | inactive | inactive | inactive | inactive |  |
| CCCC[n+]1cccc(C)c1 | inactive | inactive | inactive | inactive | inactive | inactive | inactive | inactive | inactive | inactive | inactive | inactive | inactive | inactive | inactive | inactive | inactive | inactive | inactive |  |
| N#Cc1nn(-c2c(Cl)cc(C(F)(F)F)cc2Cl)c(N)c1S(=O)C(F)(F)F (centres undefined) | 61.5 µM (active) | inactive | inactive | inactive | inactive | inactive | inactive | inactive | inactive | inactive | inactive | inactive | inactive | inactive | inactive | inactive | inactive |  |  |  |
| CCNc1nc(Cl)nc(NC(C)C)n1 | inactive | inactive | inactive | inactive | inactive | inactive | inactive | inactive | inactive | inactive | inactive | inactive | inactive | inactive | inactive | inactive | inactive | inactive | inactive |  |
| Nn1cnnc1 | inactive | inactive | inactive | inactive | inactive | inactive | inactive | inactive | inactive |  | inactive | inactive | inactive | inactive | inactive | inactive | inactive | inactive | inactive | inactive |
| O=C(O)c1nn(Cc2ccc(Cl)cc2Cl)c2ccccc12 | inactive | inactive | inactive | inactive | inactive | inactive | inactive | inactive | inactive | inactive | inactive | inactive | inactive | inactive | inactive | inactive | inactive |  |  |  |
| COCC(=O)N(c1c(C)cccc1C)[C@H](C)C(=O)OC | inactive | inactive | inactive | inactive | inactive | inactive | inactive | inactive | inactive | inactive |  | inactive | inactive | inactive | inactive | inactive | inactive | inactive | inactive |  |
| N#Cc1c(Cl)c(Cl)c(Cl)c(C#N)c1Cl | 2.68 µM (active) and 2.73 µM (active) | 950 nM (active) and 969 nM (active) | inactive | inactive | inactive | inactive | inactive | 25.2 µM (active) and 18.2 µM (active) | inactive | 18.2 µM (active) | inactive | inactive |  | inactive | 15.1 µM (active) and 4.86 µM (active) | inactive | inactive |  |  |  |
| CNC(=O)Oc1ccccc1C1OCCO1 | inactive | inactive | inactive | inactive | inactive | inactive | inactive | inactive | inactive |  | inactive | inactive | inactive | inactive | inactive | inactive | inactive | inactive | inactive | inactive |
| [O-][Cl+2]([O-])O | inactive | inactive | inactive | inactive | inactive | inactive | inactive | inactive | inactive | inactive | inactive | inactive | inactive |  | inactive | inactive | inactive | inactive | inactive |  |
| CCOC(=O)C(C)OC(=O)c1cc(Oc2ccc(C(F)(F)F)cc2Cl)ccc1[N+](=O)[O-] (centres undefined) | inactive | inactive | inactive | inactive | inactive | inactive | inactive | inactive | inactive | inactive | inactive | inactive | inactive | inactive | inactive | inactive | inactive | inactive | inactive |  |

Source: PubChem BioAssay (Tox21)
